# Source: PubChem BioAssay (NCATS)
# “And” between values parts separate entries of the source, which are not always exact repeats. Identical values can stand only once. Inconclusive results are not listed. More than one record can exist for a structure, and the calls need not agree. The source made the active and inactive calls. Unless noted, calls come from the whole dose curve; as a rule, active = well fitted curve in the direction sought with a large enough effect; inconclusive = small, poorly fitted or top-dose-only effect, or another doubt; inactive = no such curve, though single readings can be large; an effect the other way counts as inactive or inconclusive.
# What was measured:
# [1] = Primary qHTS for small molecule stabilizers of the endoplasmic reticulum resident proteome: Secreted ER Calcium Modulated Protein (SERCaMP) assay (AID 1508630); settings: SH-SY5Y GLuc-SERCaMP (Gaussia luciferase released on ER calcium loss) secretion, thapsigargin, luminescence; series mostly up to 38.4 µM; note: % is set by controls: 0 for no effect and ±100 for the full control effect
# In short: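 The SH-SY5Y reporter protocol was run at 3 concentrations up to 38.3 uM (primary) or 11 concentrations (follow-up): 16 h compound, 100 nM thapsigargin for 4 h, then extracellular luciferase luminescence.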
# [2] = biological target: Cytochrome P450 2D6 (Homo sapiens) (UniProt P10635); assay: Cytochrome P450 family 2 subfamily D member 6 (CYP2D6) small molecule antagonists: luciferase biochemical (cell-free) qHTS assay (AID 1645840; active = well fitted curve in the direction sought with a large enough effect in the repeat runs; an effect the other way counts as inactive or inconclusive; note: nearly all actives have a fitted effect of over 55% in size; note: potency is the fitted concentration of half-maximal effect; for activity change, negative = inhibition: % is set by controls: 0 for no effect and ±100 for the full control effect); settings: P450-Glo CYP2D6 enzyme, luciferin luminescence, 1 h; series mostly up to 57.4 µM
# Chain of Cytochrome P450 2D6 (Homo sapiens) (P10635 whole entry, looked up): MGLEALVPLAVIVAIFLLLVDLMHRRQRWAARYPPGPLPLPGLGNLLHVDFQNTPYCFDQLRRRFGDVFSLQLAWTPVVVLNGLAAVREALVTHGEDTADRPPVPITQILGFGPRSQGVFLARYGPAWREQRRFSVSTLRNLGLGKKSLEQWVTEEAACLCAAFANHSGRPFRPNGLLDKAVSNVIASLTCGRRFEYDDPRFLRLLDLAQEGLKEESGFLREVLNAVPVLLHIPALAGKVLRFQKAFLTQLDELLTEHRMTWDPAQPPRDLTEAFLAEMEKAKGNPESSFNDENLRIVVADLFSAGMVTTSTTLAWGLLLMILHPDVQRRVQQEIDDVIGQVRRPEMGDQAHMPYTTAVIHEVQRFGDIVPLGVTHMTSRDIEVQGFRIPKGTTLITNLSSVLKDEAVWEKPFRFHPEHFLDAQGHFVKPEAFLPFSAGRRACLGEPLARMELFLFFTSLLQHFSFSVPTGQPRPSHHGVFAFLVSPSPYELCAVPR
# In short: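 P450-Glo CYP2D6 system: proluciferin substrate converted by enzyme to luciferin, read by luminescence proportional to activity. Enzyme-substrate mix with compound 10 min at room temperature, then NADPH regeneration 1 h before detection reagent.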
# [3] = Primary qHTS for inhibitors of nuclear receptor binding SET domain protein 2 (NSD2) in an isogenic RCH-ACV NSD2 p.E1099K mutant (9B) (AID 1645876); settings: RCH-ACV NSD2 E1099K (9B) viability, CellTiter-Glo, 72 h; series mostly up to 44.9 µM; note: nearly all actives have a fitted effect of over 70% in size; note: potency is the fitted concentration of half-maximal effect
# [4] = Primary qHTS for inhibitors of nuclear receptor binding SET domain protein 2 (NSD2) in an RCH-ACV wild type WT cells (2C) (AID 1645877); settings: RCH-ACV (leukaemia line) NSD2 WT (2C) viability, CellTiter-Glo, 72 h; series mostly up to 44.9 µM; note: nearly all actives have a fitted effect of over 70% in size; note: potency is the fitted concentration of half-maximal effect
# [5] = biological target: Cytochrome P450 2C9 (Homo sapiens) (UniProt P11712); assay: Cytochrome P450 family 2 subfamily C member 9 (CYP2C9) small molecule antagonists: luciferase biochemical (cell-free) qHTS assay (AID 1645842; active = well fitted curve in the direction sought with a large enough effect in the repeat runs; an effect the other way counts as inactive or inconclusive; note: nearly all actives have a fitted effect of over 55% in size; note: potency is the fitted concentration of half-maximal effect; for activity change, negative = inhibition: % is set by controls: 0 for no effect and ±100 for the full control effect); settings: P450-Glo CYP2C9 enzyme assay, luciferin luminescence; series mostly up to 57.4 µM
# Chain of Cytochrome P450 2C9 (Homo sapiens) (P11712 whole entry, looked up): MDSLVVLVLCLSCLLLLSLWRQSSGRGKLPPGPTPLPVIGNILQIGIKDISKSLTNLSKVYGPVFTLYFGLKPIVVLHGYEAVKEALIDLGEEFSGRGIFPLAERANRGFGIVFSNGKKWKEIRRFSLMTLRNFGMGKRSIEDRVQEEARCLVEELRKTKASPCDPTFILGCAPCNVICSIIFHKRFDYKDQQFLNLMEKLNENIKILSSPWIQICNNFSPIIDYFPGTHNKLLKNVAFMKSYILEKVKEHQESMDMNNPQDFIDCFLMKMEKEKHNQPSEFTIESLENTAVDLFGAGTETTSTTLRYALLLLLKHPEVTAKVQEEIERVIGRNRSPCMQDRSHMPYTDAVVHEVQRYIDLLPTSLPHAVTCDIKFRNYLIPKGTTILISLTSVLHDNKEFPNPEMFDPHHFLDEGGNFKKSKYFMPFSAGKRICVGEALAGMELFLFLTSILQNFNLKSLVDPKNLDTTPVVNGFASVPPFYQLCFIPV
# In short: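 P450-Glo CYP2C9 system: proluciferin substrate with enzyme in mix containing 0.4% BSA, 10 min at room temperature, then NADPH regeneration solution added and incubated 1 h at 37C. Detection reagent stopped reaction; luminescence read after 20 min as RLU.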
# [6] = biological target: N-terminal Xaa-Pro-Lys N-methyltransferase 1 (Homo sapiens) (UniProt Q9BV86); assay: Confirmatory qHTS for Inhibitors of N-terminal methyltransferase 1 (NTMT1): MTaseGlo Assay (AID 1645874); settings: NTMT1 enzyme, MTase-Glo SAH luminescence; series mostly up to 100 µM; note: nearly all actives have a fitted effect of over 65% in size; note: potency is the fitted concentration of half-maximal effect;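 for activity change, negative = inhibition: luminescence from SAH made as NTMT1 methylates SPKRIA peptide using SAM; 0% = DMSO control and -100% = no-enzyme control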
# Chain of N-terminal Xaa-Pro-Lys N-methyltransferase 1 (Homo sapiens) (Q9BV86 whole entry, looked up): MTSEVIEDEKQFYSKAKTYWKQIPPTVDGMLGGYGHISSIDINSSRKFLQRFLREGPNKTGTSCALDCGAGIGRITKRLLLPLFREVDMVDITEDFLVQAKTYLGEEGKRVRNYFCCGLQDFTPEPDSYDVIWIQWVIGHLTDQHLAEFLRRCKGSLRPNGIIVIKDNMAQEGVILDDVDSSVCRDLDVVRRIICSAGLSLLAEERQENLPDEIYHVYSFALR
# In short: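 MTase-Glo luminescence measured SAH formed by 125 nM NTMT1 from 100 uM SAM and 1 uM SPKRIA peptide over 30 min at room temperature, following 15 min compound preincubation. Percent inhibition against no-enzyme and DMSO controls gave 4-parameter Hill fits.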
# [7] = biological target: Catechol O-methyltransferase (Homo sapiens) (UniProt P21964); assay: Confirmatory Screen for Target Class Profiling of Small Molecule Inhibitors of Methyltransferases (AID 1745852; calls by dose curve; note: potency is the fitted concentration of half-maximal effect; for activity change, negative = inhibition: % is set by controls: 0 for no effect and ±100 for the full control effect); settings: MTase-Glo luminescence, SAH detection, recombinant enzyme; measured here: COMT max response; stronger effect = lower value
# Chain of Catechol O-methyltransferase (Homo sapiens) (P21964 whole entry, looked up): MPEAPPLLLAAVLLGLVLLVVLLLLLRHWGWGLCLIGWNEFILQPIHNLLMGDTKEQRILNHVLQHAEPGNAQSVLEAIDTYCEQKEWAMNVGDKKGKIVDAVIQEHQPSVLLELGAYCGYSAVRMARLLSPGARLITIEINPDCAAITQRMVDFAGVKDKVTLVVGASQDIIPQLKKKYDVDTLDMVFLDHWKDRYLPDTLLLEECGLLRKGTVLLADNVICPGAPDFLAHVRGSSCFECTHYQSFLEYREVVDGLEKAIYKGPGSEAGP
# [8] = biological target: Guanidinoacetate N-methyltransferase (Homo sapiens) (UniProt Q14353); assay: as above; settings: MTase-Glo luminescence, SAH detection, recombinant enzyme
# [9] = activity change, negative = inhibition: at 57.3 µM (top of the series) unless noted
smiles,measurement,setting,value
Cc1cnc(-c2cnc(NCCNc3ccc(C#N)cn3)nc2-c2ccc(Cl)cc2Cl)[nH]1,Potency,[1],inactive
same,Potency,[2],1.51 µM (active)
same,Potency,[3],4.59 µM (active) and 3.72 µM (active)
same,Potency,[4],3.25 µM (active) and 3.72 µM (active)
COc1cccc(-c2ccc(NC(=O)C3=C(C(=O)O)CCC3)c(F)c2)c1,Potency,[1],inactive
same,Potency,[5],21.3 µM (active) and 26.8 µM (active)
same,Potency,[3],5.78 µM (active) and 2.95 µM (active)
O=C(NCCCNc1nc(Nc2cccc(NC(=O)N3CCCC3)c2)ncc1I)c1cccs1,Potency,[1],inactive
same,Potency,[6],6.76 µM (active)
same,Potency,[3],5.8 µM (active) and 1.48 µM (active)
same,Potency,[4],5.8 µM (active)
CC[C@H](CO)Nc1nc(NCc2ccccc2)c2ncn(C(C)C)c2n1,Potency,[1],inactive
same,Potency,[3],14.8 µM (active)
Cc1cc(N2CCOCC2)cc2[nH]c(-c3c(NC[C@@H](O)c4cccc(Cl)c4)cc[nH]c3=O)nc12,Potency,[1],inactive
same,Potency,[6],inactive
same,Potency,[3],1.66 µM (active)
same,Potency,[4],2.35 µM (active)
CN1CC[C@@H](c2c(O)cc(O)c3c(=O)cc(-c4ccccc4Cl)oc23)[C@@H](O)C1,Potency,[1],inactive
same,Potency,[3],0.372 µM (active)
Nc1nc(NCCNc2ncc(-n3ccnc3)c(-c3ccc(Cl)cc3Cl)n2)ccc1[N+](=O)[O-],Potency,[1],inactive
same,Potency,[2],1.69 µM (active)
same,Potency,[3],5.15 µM (active) and inactive
same,Potency,[4],4.59 µM (active) and inactive
same,activity,[7],-0.828%
same,"activity change, negative = inhibition",[8]; [9],0%
Nc1cc(C(F)(F)F)c(-c2cc(N3CCOCC3)nc(N3CCOCC3)n2)cn1,Potency,[1],inactive
same,Potency,[3],578 nM (active) and 1.18 µM (active)
COc1ccc2c(OCc3nnc4ccc(-c5ccccc5)nn34)ccnc2c1,Potency,[1],inactive
same,Potency,[2],inactive
same,Potency,[3],inactive
same,Potency,[4],inactive
NC1(Cc2ccc(Cl)cc2)CCN(c2ncnc3[nH]ccc23)CC1,Potency,[1],inactive
same,Potency,[5],inactive
same,Potency,[3],9.34 µM (active)
same,Potency,[4],8.33 µM (active)
same,activity,[7],-4.59%
same,"activity change, negative = inhibition",[8]; [9],0.429%
COc1cc2c(NC3CCN(C(C)C)CC3)nc(C3CCCCC3)nc2cc1OCCCN1CCCC1,Potency,[1],inactive
same,Potency,[6],inactive
same,Potency,[3],9.16 µM (active) and 8.33 µM (active)
same,Potency,[4],11.5 µM (active) and 6.61 µM (active)
same,activity,[7],-9%
same,"activity change, negative = inhibition",[8]; [9],-6.26%
CCn1cc(-c2ccnc3[nH]c(-c4cccc(CN(C)C)c4)cc23)c(-c2ccc(NC(=O)N(C)C)cc2)n1,Potency,[1],inactive
same,Potency,[2],19 µM (active)
same,Potency,[3],112 nM (active) and 1.86 µM (active)
same,activity,[7],-5.39% and -8.37%
same,"activity change, negative = inhibition",[8]; at 29.8 µM (top of the series),2.9%
same,"activity change, negative = inhibition",[8]; at 57.3 µM (top of the series),-1.45%
C=CCn1c(=O)c2cnc(Nc3ccc(N4CCN(C)CC4)cc3)nc2n1-c1cccc(C(C)(C)O)n1,Potency,[1],inactive
same,Potency,[2],inactive
same,Potency,[3],290 nM (active) and 372 nM (active)
same,Potency,[4],230 nM (active) and 468 nM (active)
same,activity,[7],-20.7%
same,"activity change, negative = inhibition",[8]; [9],-6.72%
Cc1ccc(CN2CCNCC2)cc1NC(=O)CNc1ccc(F)c(F)c1,Potency,[1],inactive
same,Potency,[5],inactive
same,Potency,[3],inactive
same,Potency,[4],inactive
O=C(O)C1(Cc2cccc(Nc3nccs3)n2)CCC(Oc2cccc(Cl)c2F)CC1 (configuration not stated),Potency,[1],inactive
same,Potency,[2],inactive
same,Potency,[3],1.45 µM (active)
same,Potency,[4],2.58 µM (active) and 3.72 µM (active)
same,activity,[7],-35%
same,Potency,[8]; [9],42.9 µM (active)
CN1CCN(c2ccc3nc(-c4c(N)c5c(F)cccc5[nH]c4=O)[nH]c3c2)CC1,Potency,[1],inactive
same,Potency,[3],1.3 µM (active) and 742 nM (active)
Cc1cnc(Nc2ccc(F)cc2Cl)nc1-c1c[nH]c(C(=O)N[C@H](CO)c2cccc(Cl)c2)c1,Potency,[1],inactive
same,Potency,[2],8.49 µM (active)
same,Potency,[3],2.9 µM (active) and 18.6 µM (active)
same,Potency,[4],3.65 µM (active) and 14.8 µM (active)
Cn1c(CNc2ccc(C(=N)N)cc2)nc2cc(C(=O)N(CCC(=O)O)c3ccccn3)ccc21,Potency,[1],inactive
same,Potency,[5],10.7 µM (active)
same,Potency,[3],inactive
same,Potency,[4],inactive
same,activity,[7],-2.15%
same,"activity change, negative = inhibition",[8]; [9],1.99%
COc1cc(-c2nn(C3CCC(N4CCN(C(C)=O)CC4)CC3)c3ncnc(N)c23)ccc1NC(=O)c1cc2ccccc2n1C (configuration not stated),Potency,[1],inactive
same,Potency,[5],3.01 µM (active)
same,Potency,[3],183 nM (active) and 590 nM (active)
CC(C)(O)CCc1ccc(OCc2cc(-c3cccc(OC(F)F)c3)c3ncccc3c2)cc1,Potency,[1],inactive
same,Potency,[3],20.9 µM (active)
